According to PubChem BioAssay:
Values without a mark were called inactive. Activity calls are given as the source filed them.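 Rule for the calls: active = fluorescence slope higher than the sample average by over 3 SD (cut at about -0.22 in these data, passing the limit was not always enough); inactive = the rest.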

molecular target: Voltage-gated potassium channel subunit beta-2 (Rattus norvegicus) (UniProt P62483); assay: inhibitors of rat Kvbeta2 reductase activity – biochemical, NADPH fluorescence, primary screen (AID 622); details: recombinant KvBeta, 4-cyanobenzaldehyde reduction, at 10 µM, active compounds read high;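 note: slope of raw intensity against log time taken from 70 to 1610 s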
Sequence (P62483 whole entry, looked up): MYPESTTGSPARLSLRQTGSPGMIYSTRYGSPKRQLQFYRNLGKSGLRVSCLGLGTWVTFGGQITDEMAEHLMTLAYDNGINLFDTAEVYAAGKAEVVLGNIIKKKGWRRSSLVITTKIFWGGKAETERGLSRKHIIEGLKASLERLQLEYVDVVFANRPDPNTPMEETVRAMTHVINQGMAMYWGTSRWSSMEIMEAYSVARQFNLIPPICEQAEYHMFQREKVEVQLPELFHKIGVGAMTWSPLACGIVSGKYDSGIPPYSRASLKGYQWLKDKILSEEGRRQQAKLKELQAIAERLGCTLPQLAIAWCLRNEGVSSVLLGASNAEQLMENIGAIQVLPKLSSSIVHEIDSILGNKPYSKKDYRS

Structure (SMILES)	fluorescence slope
CCCCNc1cc(C)oc(=O)c1C(C)=O	-0.443
COc1ccc2c(c1)C(=O)N(c1ccccc1OC)C(=O)C2	-0.401
Cc1ccc(S(=O)(=O)NCC(=O)N(CC(=O)NC2CCCCC2)Cc2ccco2)cc1	-0.431
CN(C)/C=C1\N=C(c2ccc3c(c2)OCO3)OC1=O	-0.451
CCc1ccccc1NC(=O)CCc1nc(-c2ccc(C)cc2)no1	-0.299
COc1ccc(CNC(=O)c2cnc3n(c2=O)CCS3)cc1	-0.369
CCOC(=O)Cc1csc(NC(=O)CSc2nnc(C)n2C)n1	-0.448
NC(=O)NC(c1ccccc1)c1ccccc1F (stereo not given)	-0.317
O=C(NCCN1CCOCC1)NC1(C(F)(F)F)Oc2ccc(Cl)cc2O1 (stereo not given)	-0.467
CCOc1ccc(Cn2nnc(C(=O)NCc3ccc(OC)cc3)c2N)cc1	-0.536
CC(=O)Nc1cccc(Oc2nc(C)cc(C)c2C#N)c1	-0.553
O=P1(O)C=C(c2ccccc2)NC(c2ccccc2)=C1	-0.35
Cc1cc2ccccc2c(=O)n1CC(=O)N(C)c1ccc(F)cc1	-0.353
COCCN(Cc1cc2cc3c(cc2n2nnnc12)OCO3)C(=O)c1ccccc1F	-0.352
c1coc(CN(Cc2cccs2)Cc2nnnn2C2CCCCC2)c1	-0.571
c1ccc(-c2nn3c(Cn4nnc5ccccc54)nnc3s2)nc1	-0.425
O=C(CSCc1cccs1)N1CCCC1	-0.528
CCOc1ccccc1-n1c(SCC(=O)NC(C)CC)nnc1-c1ccoc1C (stereo not given)	-0.439
CCOC(=O)N1CCC(n2c(=S)[nH]c3cc(OC)c(OC)cc3c2=O)CC1	-0.631
Cc1ccc(Cn2c(SCCN3CCCCC3)nc3c2c(=O)[nH]c(=O)n3C)cc1	-0.577

Structure (SMILES)	fluorescence slope
Cc1ccc(Cn2ccc(NC(=O)c3cc(-c4cccs4)on3)n2)cc1	-0.493
Cc1nnc(N2C(=O)C(O)=C(C(=O)c3ccco3)C2c2ccc(F)cc2)s1 (stereo not given)	-0.601
COC(=O)c1cc(=O)nc2sc(-c3cccs3)nn12	-0.463
CCN(CC)CCCNc1oc(-c2cccc(Cl)c2)nc1C#N	-0.0368 (active)
Cn1c(SCC(=O)O)nnc1C1CCCCC1	-0.515
CC1CCN(C(=O)CSc2nnc(-c3ccc(S(=O)(=O)N4CCOCC4)cc3)n2C)CC1	-0.612
COCCn1nnnc1C(c1cccs1)N1CCN(c2cc(C)ccc2C)CC1 (stereo not given)	-0.618
CC1CCc2nn(CC(=O)NCCN3CCOCC3)cc2C1 (stereo not given)	-0.612
CCOC(=O)c1c(C)[nH]c(C(=O)Cn2c(=O)c3c(ncn3CC)n(Cc3ccccc3)c2=O)c1C	-0.29
COc1cccc(C(=O)Nc2cc(C)c3c(=O)oc4ccccc4c3n2)c1	-0.429
O=C(CN1C(=O)COc2ccccc21)N(Cc1cccnc1)Cc1ccccc1F	-0.324
O=c1c2ccccc2c(/C=N/n2cnnc2)c(O)n1-c1ccccc1	-0.102 (active)
COCCNC(=O)C1CCCN(c2ncccn2)C1 (stereo not given)	-0.539
COc1ccc(CNc2nc(NCc3ccc(OC)cc3)n(S(C)(=O)=O)n2)cc1	-0.626
O=C(CSc1nnc2c3cc(F)ccc3nc(-c3ccccc3)n12)N1CCOCC1	-0.37
CSc1nc(N)nc(SCCS(=O)(=O)c2ccc(Cl)cc2)c1C#N	-0.442
CCOC(=O)c1sc2nc(NC(=O)C3CCCCC3)sc2c1C	-0.533
CC(C)(C)OC(=O)NCCc1nnc(SCC(=O)c2ccc(Cl)cc2)o1	-0.495
Cc1nc2ccc(C(=O)c3ccccc3)cc2[nH]1	-0.389
CCOC(=O)c1ccc(NC(=O)CSCc2ccco2)cc1	-0.471
